# Laboratory results as given in PubChem BioAssay AID588342 (National Center for Advancing Translational Sciences (NCATS), 2011).
# The campaign covered roughly 360,000 compounds. About 25,000 (6.9%) were called active. Inconclusive results (about 9%) are left out. What follows is part of a selection rich in actives, with near analogues and random picks from the rest. Unmarked numbers belong to inactive results. Calls follow the shape of the dose curve; as a rule, active = well fitted inhibition curve with a large enough effect; inconclusive = small, poorly fitted or top-dose-only effect; inactive = flat fitted curve, though single readings scatter.
# Molecular target: Luciferin 4-monooxygenase (Photinus pyralis) (UniProt P08659)
# Assay: qHTS profiling assay for firefly luciferase inhibitor/activator using purifed enzyme and Km concentrations of substrates (counterscreen for miR-21 project); also: nearly all actives have a fitted effect of over 55% in size;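 as to activity change, negative = inhibition: plate controls were vehicle for no effect and reference inhibitor for full effect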
# Conditions: purified FLuc, luminescence inhibition; series mostly up to 57.5 µM; activity change, negative = inhibition: at the top concentration
# Method in brief: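 Purified P. pyralis luciferase (10nM final) with 10uM D-luciferin and 10uM ATP (Km levels) in 50mM Tris acetate pH 7.5, 10mM Mg acetate, 0.01% Tween-20, 0.05% BSA; qHTS 6-point titration, ~60 µM downward; luminescence read.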
# Potency is read from the fitted curve at half-maximal effect.
# Chain of Luciferin 4-monooxygenase (Photinus pyralis) (P08659 whole entry, looked up): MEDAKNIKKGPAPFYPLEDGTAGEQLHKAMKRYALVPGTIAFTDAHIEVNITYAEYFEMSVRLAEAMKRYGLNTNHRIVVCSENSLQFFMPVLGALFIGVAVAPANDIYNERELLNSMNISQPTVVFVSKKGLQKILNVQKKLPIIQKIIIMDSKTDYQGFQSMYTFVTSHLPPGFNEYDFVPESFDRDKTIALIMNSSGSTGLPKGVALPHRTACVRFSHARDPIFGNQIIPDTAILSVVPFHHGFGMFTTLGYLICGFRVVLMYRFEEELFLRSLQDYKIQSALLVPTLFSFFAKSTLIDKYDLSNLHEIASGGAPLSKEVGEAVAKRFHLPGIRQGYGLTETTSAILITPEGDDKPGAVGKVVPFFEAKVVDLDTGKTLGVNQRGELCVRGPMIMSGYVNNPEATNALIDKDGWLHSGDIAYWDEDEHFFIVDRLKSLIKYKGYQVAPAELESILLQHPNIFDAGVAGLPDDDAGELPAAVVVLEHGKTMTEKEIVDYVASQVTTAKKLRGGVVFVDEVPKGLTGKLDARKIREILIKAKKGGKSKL
Compound,"activity change, negative = inhibition",Potency
Cc1ccc(-n2nc(CO)c(C(=O)NCCc3ccccc3)n2)cc1,-0.322%,
Cc1cc(Br)ccc1NC(=S)NC1CCCC1,-16.2%,
COc1ccc2ncc3c(-c4ccc(C)c(C)c4)nn(CC(=O)NC4CCCC4)c3c2c1,-4.06%,
COc1ccc(CNC(=O)CNC(=O)c2sc3ccccc3c2Cl)cc1OC,-0.179%,
O=C(NNC(=O)c1ccc(Cl)cc1Cl)c1cccs1,,12 µM (active)
CCc1cnc2c(c1SCC(=O)N1CCC(C)CC1)c(=O)n(C)c(=O)n2C,0.686%,
O=C(/C=C/NCc1ccc(F)cc1)c1ccccc1,,16.9 µM (active)
Cc1nnsc1C(=O)Nc1cccc(Cl)c1C,-3.55%,
CCCc1cc(-c2n[nH]c(=S)n2CC)c2ccccc2n1,-8.46%,
Cc1cccc(-n2c(Cc3cc(=O)[nH]c(=O)[nH]3)nnc2SC(C)C)c1,-0.177%,
Cn1c(SCC(=O)N2CCCC2)nnc1-c1cccs1,0.337%,
Cc1cc(C)c(NC(=O)CCc2c(C)nc3c(c(C)nn3C(C)(C)C)c2C)c(C)c1,2.9%,
O=C(CSc1ncc(CO)n1Cc1ccc(F)cc1)NCc1ccco1,2.1%,
O=C(N/N=C/c1ccc(OC(=O)c2ccccc2Cl)cc1)c1ccc(O)cc1,-2.37%,
O=C(Nc1ccncc1)c1ccccc1[N+](=O)[O-],3.49%,
O=C(NC1(C(F)(F)F)N=C(c2ccccc2)N(C2CCCCC2)C1=O)c1ccccc1F (stereo unspecified),-5.4%,
O=C(NCCS(=O)(=O)NCc1ccc(F)cc1)c1ccccc1,4.95%,
C=C1CCC(N(O)c2cc(C)on2)C(=C)CCC2C1CC2(C)C (stereo unspecified),-0.208%,
O=C(COc1ccccc1)OCc1cc(=O)n2nc(-c3cccs3)sc2n1,-5.56%,
CN1CCN(CC(=O)Nc2cccc([N+](=O)[O-])c2)CC1,1.74%,
CCc1ccc(Sc2cc(C(=O)NCCCOC(C)C)c3ccccc3n2)cc1,-16.5%,
COc1ccccc1NC(=O)c1cc(S(=O)(=O)NCCc2ccccc2)ccc1F,-0.596%,
CC(=O)c1sc(NC(=O)c2ccc(C)cc2)nc1C,,1.9 µM (active)
COc1ccc(-c2c(C#Cc3ccccc3)c3ccccc3n2C)cc1,,12 µM (active)
COc1cc(/C=N/Nc2nn3cnnc3c3ccccc23)cc(OC)c1OC,,0.953 µM (active)
Cc1ccc(C(NC(=O)N2CCCC2)C(Cl)(Cl)Cl)cc1F (stereo unspecified),-0.884%,

Compound,"activity change, negative = inhibition",Potency
Cc1ccccc1CSCCNC(=O)C1CCN(S(=O)(=O)Cc2ccccc2)CC1,-7.53%,
Cc1ccccc1Cn1nc(C)c(NC(=O)c2cc(-c3ccc(F)cc3)on2)c1C,3.35%,
CCc1nc2cccnc2n1-c1ccc(CC(=O)Nc2c(C)cccc2C)cc1,-0.458%,
CC(=O)Nc1cccc(-c2csc(Nc3cccc(C)n3)n2)c1,,2.39 µM (active)
CCN1CCC(N(Cc2ccc(F)cc2)C(=O)Nc2cc(C)ccc2C)CC1,-1.66%,
Cc1ccccc1NC(=O)CSc1ccc2nnc(-c3ccccn3)n2n1,-2.1%,
COc1ccc(C(=O)Nc2ccc(C3(C#N)CCCC3)cc2)cc1OC,,10.7 µM (active)
O=c1c2ccccc2nc2n1C1(CCCCC1)Cc1ccccc1-2,-1.54%,
Cc1ccc(CN2COc3cc(C)c4c(oc(=O)c5ccccc54)c3C2)cc1,-7.2%,
CCN(C(=O)COC(=O)c1sccc1C)c1c(N)n(Cc2ccccc2)c(=O)[nH]c1=O,0.789%,
N#CCc1ccc(OC(=O)c2cccnc2)cc1,0.653%,
C/C(=N\Nc1cccc(C(=O)O)c1)c1ccc2c(c1)Nc1ccccc1S2,,7.57 µM (active)
COc1ccc(NC(=O)CSc2nccn2C2CCCC2)cc1OC,-9.33%,
O=C(c1ccc(Cl)c(S(=O)(=O)N2CCCCC2)c1)N1CCCCCC1,-0.389%,
O=c1c2c(nc3nc[nH]n13)CCC2,-0.341%,
COc1ccccc1NC(=O)Cn1cnc2ccc(S(=O)(=O)N3CCC(C)CC3)cc2c1=O,-1.78%,
COc1ccc(CCNCc2c(C(=O)O)c(C)n(Cc3cccc(C)c3)c2C)cc1OC,-0.123%,
CCOc1ccccc1NC(=O)Cn1c(=O)n(-c2cccc(C)c2)c(=O)c2c1c1cc(OC)ccc1n2C,1.32%,
Cc1cccc(-n2c(=O)c3c(c4cc(C)ccc4n3C)n(CC(=O)Nc3ccccc3Cl)c2=O)c1,-3.48%,
COc1ccc(N(Cc2ccccc2)S(=O)(=O)c2cccc(C(=O)O)c2)cc1,1.17%,
CCc1ccc(CNC(=O)c2cc3c(=O)n(CC)c4ccccc4c3s2)cc1,1.5%,
O=C(NCCc1ccccn1)c1cc(-c2ccc(Cl)cc2)nc2ccccc12,,16.9 µM (active)
O=C(NCC1CCCO1)/C(=C\c1ccco1)NC(=O)c1ccccc1 (stereo unspecified),-2.53%,
COc1ccc(CNC(=O)c2ccc(NC(=O)N3CC4CCCN4c4ccccc43)cc2)cc1 (stereo unspecified),-15.4%,
COc1cc(CN2CC(C)CC(C)C2)cc([N+](=O)[O-])c1O (stereo unspecified),-0.254%,
